# Results published in PubChem BioAssay AID739 (SRMLSC, 2007).
# Out of some 98,000 compounds screened, about 880 (0.9%) were called active. The entries come from a sample that favours actives as a whole. Unmarked numbers belong to inactive results. Cut-off read from the data, not from the text of the source: active = inhibition above about 30%; inactive = the rest.
# Experiment: phenotypic screen on post-Golgi transport, primary screen (AID 739);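 note: yeast cells grown in 1536-well plates; yeast grown about 18 h at 30C before absorbance read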
# Details: post-Golgi transport phenotypic cell assay; at 10 µM; active compounds read high
row,SMILES,inhibition
1,Cc1ccc(C(=O)c2c(NC(=O)c3ccncc3)sc3c2CCCC3)cc1,97.2% (active)
2,COCc1[nH][nH]c(=O)c1C=Nc1ccc(F)cc1F,5.45%
3,CCC1(C)Cc2c(sc3nc(SC)nc(N)c23)CO1 (stereo unspecified),-2.83%
4,Cc1c(C=O)c2ccccn2c1C(=O)c1ccncc1,-6.66%
5,N/C(=N\OC(=O)CCC1CCCCC1)c1ccccn1,13.9%
6,CCCCNC(=S)NNC(=O)c1cc(C)on1,0.65%
7,CCCc1ccc(-c2c(C)sc(NC(=O)c3ccnn3C)c2C#N)cc1,-9.37%
8,O=C(C1CCN(S(=O)(=O)c2cccs2)CC1)N1CCCCCC1,34.1% (active)
9,COc1ccc2c(c1)CCc1c(C(=O)N3CCCC3)noc1-2,-1.12%
10,CCN(CC)C(=O)CSc1nc2ccccc2n1CC(=O)N1CCN(c2ccccc2OC)CC1,11.2%
11,COc1ccc2c(c1)CCc1c(C(=O)N3CCc4ccccc4C3)noc1-2,40.4% (active)
12,Cc1cccc(NC(=O)CSc2nnc(-c3ccco3)o2)c1,-0.81%
13,Cc1ccc(C2(C(F)(F)F)N=C3Sc4cc(C)cc(C)c4N3C(=O)N2)cc1 (stereo unspecified),90.2% (active)
14,CCCc1noc2c1/C(=N\O)CCC2,13.6%
15,CC(=O)NNc1cc(=O)c2c(=O)n(C)c(=O)n(C)c2[nH]1,9.45%
16,FC(F)Oc1ccccc1C1CC(c2ccc(Br)s2)Nc2ncnn21 (stereo unspecified),39.4% (active)
17,CCc1c(C)sc(NC(=O)c2ccc(Br)o2)c1C(=O)OC,2.81%
18,CCOc1ccccc1Nc1nnc(SCc2ccc(C(=O)OC)o2)s1,-9.05%
19,COC(=O)C(C(=O)Nc1cccc(C)n1)C1CCCCCC1 (stereo unspecified),-2.06%
20,Cc1ccc(C(=O)c2c(NC(=O)c3ccccc3)sc(C)c2C)cc1,0%
21,CCOc1ccccc1NC(=O)Nc1cc(OC)ccc1OC,1.32%
22,CC1(C)Cc2c(sc3nc(SCC(=O)NCc4ccccc4)n(-c4ccccc4)c(=O)c23)CS1,8.61%
23,O=C(OCc1cn(-c2ccc(Cl)c(Cl)c2)nn1)c1ccccc1Cl,-1.94%
24,COc1cccc(OCC(O)CN2CCN(CCO)CC2)c1 (stereo unspecified),3.01%

row,SMILES,inhibition
1,COC(=O)c1cc(NC(=O)C2C3C=CC(C3)C2C(=O)O)cc(C(=O)OC)c1 (stereo unspecified),2.17%
2,O=S(=O)(c1ccc(F)cc1)n1ccc(-c2cnc(-c3ccccc3)s2)n1,-10%
3,COc1ccc2[nH]cc(/C=C(/C#N)S(=O)(=O)c3ccccc3)c2c1,-4.52%
4,Cc1cc(=O)oc2ccc(OCC(=O)O)cc12,2.48%
5,COc1cc(/C=C(/NC(=O)c2ccccc2)C(=O)Nc2cccc(O)c2)c([N+](=O)[O-])cc1OC,-17.3%
6,CNS(=O)(=O)c1cnccc1N1CCN(c2cccc(C)c2)CC1,-3.21%
7,Cc1noc(/C=C/c2ccco2)c1S(=O)(=O)N1CCC(C(=O)N2CCc3ccccc32)CC1,-4.89%
8,O=C(NC(Nc1nc2ccc([N+](=O)[O-])cc2s1)(C(F)(F)F)C(F)(F)F)c1ccccc1,102% (active)
9,COc1c(C)cccc1C(=O)Nc1cc(Cl)ccc1N1CCOCC1,64.3% (active)
10,CCOc1ccc(NC(=O)CCS(=O)(=O)c2cccc3nsnc23)cc1,-1.86%
11,Cc1ccc(SC(=O)COc2ccc(C)c(C)c2)cc1,35.3% (active)
12,O=C(CCCCCn1c(=O)[nH]c2ccccc2c1=O)NCCc1c[nH]c2ccccc12,-3.35%
13,COc1ccc(C(=O)NC(=S)NNC(=O)CCc2ccccc2)cc1,0.19%
14,COc1ccc(C(CNC(=O)c2cccnc2SC)N2CCOCC2)cc1 (stereo unspecified),-3.85%
15,CS(=O)(=O)N1CCN(c2ccc(C(=O)NC3C4CC5CC(C4)CC3C5)cc2[N+](=O)[O-])CC1 (stereo unspecified),-5.58%
16,COc1cccc(CNc2nc3nc4c(c(=O)n3[nH]2)CCC4)c1,-5.47%
17,CCc1c(-c2ccccc2)nc(N)c(C#N)c1-c1cccs1,2.36%
18,O=C(O)CCN=C1CCc2ccccc2N1,2.24%
19,O=C(CNC(=O)c1ccc(Cl)cc1Cl)NCC(=O)Nc1ccccc1N1CCOCC1,-6.67%
20,CCc1ccc(NC(=O)CSc2nc3ccccc3c(=O)n2CCN2CCOCC2)cc1,0%
21,CCN(CC)CCCNC(=O)CCc1ccccc1,3.7%
22,O=C(c1ccc(Cl)cc1)c1ccc(OCC(O)CN2CCCCC2)cc1 (stereo unspecified),35.1% (active)
23,Cc1cc(C)c2nc(NC(=O)C3CCCO3)sc2c1 (stereo unspecified),-4.03%
24,CC(Oc1ccc2ccccc2c1)C(=O)NNC(=S)NC(=O)c1ccco1 (stereo unspecified),43% (active)

row,SMILES,inhibition
1,O=C1c2ccccc2C2=Nc3ccccc3SC(c3ccccc3F)C12 (stereo unspecified),103% (active)
2,COCCNC(=O)COc1ccc(C)c(C)c1,4.17%
3,CC(=O)c1cccc(NC(=O)N2CCCC2C(=O)NCCc2ccccc2)c1 (stereo unspecified),20%
4,COc1ccc(-c2cc(C(F)(F)F)nc(S(C)(=O)=O)n2)cc1OC,54.9% (active)
5,Cc1cc(N/C=C\C(=O)c2ccc(Cl)c(Cl)c2)no1,-4.69%
6,CCOc1ccc(-c2c(C)n([O-])c3c([n+]2=O)CCCC3)cc1,0.66%
7,CC(C)c1ccc(NS(=O)(=O)c2cn(C)c(=O)n(C)c2=O)cc1,76% (active)
8,CCCc1cc(=O)[nH]c(SCC(=O)c2cc(C)n(CCC)c2C)n1,-4.22%
9,CCN1CCN(C(=O)c2cc3cc4ccc(OC)cc4nc3s2)CC1,1.48%
10,N/C(=N\OC(=O)Nc1ccc(Cl)c(Cl)c1)c1ncc(C(F)(F)F)cc1Cl,3.3%
11,Cc1ccccc1OCC(=O)Nc1ccc(N2CCN(C(=O)C(C)C)CC2)c(Cl)c1,-4.22%
12,CC(C)Cn1cnc2c1c(=O)n(CC(O)c1ccccc1)c(=O)n2CC(C)C (stereo unspecified),2.02%
13,CN1CCN(c2ccc(NC(=O)COc3ccc(Cl)cc3Cl)cc2)CC1,0.47%
14,Fc1ccc(-n2c(Cc3ccccc3)nnc2SCc2nc(-c3ccc(Cl)cc3)no2)cc1,-6.61%
15,O=C(CSc1ccc(/C=N/NC(=O)c2cccc(F)c2)o1)Nc1ccccc1,-2.85%
16,O=C(CCS(=O)(=O)c1cccc2nsnc12)N1CCN(c2ccccc2F)CC1,6.04%
17,CC1=CC(C)(C)N(C(=O)CSc2nnc(-c3ccccc3)o2)c2ccc(C)cc21,101% (active)
18,CCn1cc(C(=O)N2CCN(Cc3ccc4c(c3)OCO4)CC2)c2cc(OC)c(OC)cc2c1=O,-1.13%
19,Nc1c(-c2ccc(F)cc2)cnc2ncnn12,15.1%
20,Cn1cc(S(=O)(=O)N2CCN(c3ccc(F)cc3)CC2)c(=O)n(C)c1=O,-6.58%
21,OC(c1ccccc1)c1nccn1Cc1ccccc1 (stereo unspecified),-6.53%
22,Cn1ccs/c1=N\S(=O)(=O)c1ccc(C(C)(C)C)cc1,-6.14%
23,O=C1C2C3C=CC(C4CC34)C2C(=O)N1/N=C/c1ccc(-c2ccccc2[N+](=O)[O-])o1 (stereo unspecified),3.37%
24,O=C(NCCc1ccccc1)/C(=C\c1ccc([N+](=O)[O-])cc1)NC(=O)c1ccccc1,4.97%

row,SMILES,inhibition
1,O=[N+]([O-])c1ccc(Oc2ccc(F)cc2Br)c2ccncc12,54.4% (active)
2,O=C(O)C1CCCN(S(=O)(=O)c2cccc3cccnc23)C1 (stereo unspecified),-3.64%
3,CCN1CCN(c2c(Cl)cccc2NC(=O)c2ccc(Br)o2)CC1,30.4% (active)
4,COc1ccc(NC(=O)Nc2ccc3nc(C)c(C)nc3c2)cc1,-7.69%
5,Cc1nonc1NC(=O)c1ccccc1Br,-12.3%
6,CCCOc1cc(C)c(S(=O)(=O)n2nnc3ccccc32)cc1C,0.66%
7,COc1cc(SC)ccc1C(=O)NCCOc1ccccc1Cl,4.48%
8,CC(=O)c1ccc(Cc2ncc(C(F)(F)F)cc2Cl)s1,6.38%
9,NC(=NC(=O)c1ccccc1)N1CCOCC1,-0.16%
10,COc1ccccc1CSc1nc2ccccc2[nH]1,1.93%
11,O=C(c1cccc(F)c1)N1CCC(O)(c2cccnc2)CC1,1.27%
12,CCCn1nc2cc(C(=O)NCc3ccccc3)ccc2c1OCC,2.26%
13,Cn1c(Cn2nnc3ccccc32)nnc1SCC(=O)c1ccccc1F,11.5%
14,O=C(COc1ncnc2c(Cl)cc(Cl)cc12)N1CCN(S(=O)(=O)c2ccccc2)CC1,18.3%
15,CC(C)NC(=O)C(=O)NCCN1CCN(S(=O)(=O)c2ccc(Cl)cc2)CC1,1.12%
16,N#Cc1nc(COc2ccc(-c3ccccc3)cc2)oc1NCc1cccnc1,99.8% (active)
17,COc1ccc(C2=NO[C@@H]3C(=O)N(Cc4ccccc4)C(=O)[C@H]23)cc1OC,6.43%
18,CC(C)Cc1nc(N2CCOCC2)c(C#N)c2c1CCC2,35% (active)
19,COc1ccc2c(c1)CCc1c(C(=O)Nc3c(C)n(C)n(-c4ccccc4)c3=O)noc1-2,3.19%
20,CC(C)CCNc1nc(N2CCCC2)c2c(c1C#N)CCN(C)C2,-1.14%
21,CCCCC(=O)Nc1nc(C)c(-c2csc(Nc3ccc(Cl)cc3)n2)s1,32.9% (active)
22,Cc1nc2ccccc2c(=O)n1CCCn1ccnc1,2.21%
23,N#Cc1nc(Cc2ccccc2)oc1NCCc1ccccc1,18.8%
24,Cc1ccn2cc(-c3nonc3C)cc2c1,37.3% (active)
